IL-1B inflam inh: inflammasome signaling inhibition, IL-1 beta readout. AID 743279. 4.7% of 360,000 active. THP-1 LPS/ATP IL-1B secretion, AlphaLISA, 16 h; hits give low values. activity change, % at 57.5 µM; in the data active means activity change below about -50%; inconclusive means mostly about -30% to -49%
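THP-1 cells pretreated 1 hr with compounds (up to 57.5 uM final), then stimulated with LPS (250 ng/mL final) plus ATP (1.25 mM final); secreted IL-1B measured by AlphaLISA after 16 hr, decreased signal indicating inhibition.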
DT40 TDP1 CPT: DT40-hTDP1 cell growth loss with CPT; chicken DT40 Tdp1-/-;hTDP1 cells + 20 nM CPT, ATP luminescence, 48 h; Potency, µM (highest dose often 46.2 µM), without a hit: top-dose activity change, negative = growth inhibition, actives largely listed as inhibitors; 12% of 420,000 active; further: potency means the concentration at half of the fitted maximal effect; nearly all actives have a fitted effect of over 55% in size
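Chicken DT40 Tdp1-/- cells complemented with human TDP1, 400 cells/well, exposed to compounds plus 20 nM camptothecin for at least 48 h at 37 C; viability read as ATP content by CellTiter-Glo luminescence.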
HT1080-NT tox: kills 2HG-producing HT-1080-NT fibrosarcoma cells; HT-1080-NT fibrosarcoma viability, CellTiter-Glo ATP luminescence, 48 h; Potency, µM (titrated, usually from 46.1 µM), inactives show at the top dose activity, negative = less viability, actives largely listed as cytotoxic; 1.6% of 360,000 active;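 further: NT is the 2HG producing partner of a matched IDH1 knockdown line; potency means the concentration at half of the fitted maximal effect; 0% = DMSO-treated cells and -100% = media-only wells without cells; nearly all actives have a fitted effect of over 55% in size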
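A 48-hour cytotoxicity screen used HT-1080-NT cells plated 2 hours before compound delivery. ATP-based CellTiter-Glo luminescence measured viability, normalized to DMSO and no-cell controls.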
12-LOX inh: inhibitors of human 12S-lipoxygenase ALOX12; purified 12hLO, xylenol orange hydroperoxide absorbance; 1.1% of 580,000 active; P18054; Potency, µM (doses to about 108 µM), for the others: at the highest dose activity change, negative = inhibition, actives largely listed as inhibitors; AID 1671190; further: potency means the concentration at half of the fitted maximal effect
Target sequence (P18054 whole entry, looked up): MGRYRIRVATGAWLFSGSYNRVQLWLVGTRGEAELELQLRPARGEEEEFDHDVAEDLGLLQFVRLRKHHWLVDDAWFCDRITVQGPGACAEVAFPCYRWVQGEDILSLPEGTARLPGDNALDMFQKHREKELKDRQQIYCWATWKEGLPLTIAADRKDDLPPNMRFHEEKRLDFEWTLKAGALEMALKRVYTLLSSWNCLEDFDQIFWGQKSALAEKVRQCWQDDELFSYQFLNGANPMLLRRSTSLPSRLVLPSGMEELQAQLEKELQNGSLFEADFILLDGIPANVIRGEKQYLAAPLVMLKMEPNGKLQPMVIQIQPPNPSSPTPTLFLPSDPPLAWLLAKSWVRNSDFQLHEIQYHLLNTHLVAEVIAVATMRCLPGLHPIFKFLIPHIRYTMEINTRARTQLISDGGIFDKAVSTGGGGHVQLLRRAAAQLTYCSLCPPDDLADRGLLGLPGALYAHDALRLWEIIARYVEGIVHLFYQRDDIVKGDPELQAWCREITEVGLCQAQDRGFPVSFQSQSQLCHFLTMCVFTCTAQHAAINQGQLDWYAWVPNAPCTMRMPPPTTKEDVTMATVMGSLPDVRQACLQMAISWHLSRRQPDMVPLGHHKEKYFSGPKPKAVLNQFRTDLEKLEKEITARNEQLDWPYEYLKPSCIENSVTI
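Purified human 12hLO at 150 nM in 25 mM Hepes, 0.01% Triton X-100, pH 7.0, preincubated 15 min at room temperature with compound. Reaction started with 40 uM arachidonic acid, 30 min at room temperature. Hydroperoxide measured by Fe-xylenol orange, 573/405 nm absorbance ratio.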
TDP1 cell noCPT: qHTS for Inhibitors of human tyrosyl-DNA phosphodiesterase 1 (TDP1): qHTS in cells in absence of CPT; 15% of 420,000 active; Potency, µM (highest dose often 46.2 µM), for inactives: top-dose activity change, negative = growth inhibition, usual class: inhibitors; DT40 Tdp1-/- hTDP1 cells, no CPT, ATP luminescence, 48 h; AID 686978, 2013; further: potency means the concentration at half of the fitted maximal effect; nearly all actives have a fitted effect of over 55% in size
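DT40 Tdp1-/-;hTDP1 cells, no CPT (DMSO vehicle only), 400 cells/well; compounds pin-transferred; ≥48 hr, 37 °C; CellTiter-Glo 30 min RT dark, luminescence read.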
HT1080 IDH1KD tx: kills HT-1080 cells with IDH1 knockdown | HT-1080 IDH1 knockdown viability, ATP luminescence, 48 h | Potency, µM (series often up to 46.1 µM), for inactives: at the highest dose activity, negative = toxicity, usual class: cytotoxic | AID 686971 | 2% of 360,000 active;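 further: potency means the concentration at half of the fitted maximal effect; 0% = DMSO wells and -100% = cell-free medium wells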
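% activity derives from luminescence (CellTiter-Glo), normalised to DMSO and no-cell wells. HT-1080-IDH1KD cells, 750/well, had 48 h compound exposure at 37 °C.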
An asterisk follows results filed as active; ? = inconclusive; . = no result shown; [ ] = another dose, or the depositor's remark. The sample as a whole holds a higher share of hits than the screen did. Unless noted, the call rests on the fitted dose curve; in most records, active means well fitted curve in the direction sought with a large enough effect; inconclusive means small, poorly fitted or top-dose-only effect, or another doubt; inactive means no such curve, though single readings can be large; an effect the other way counts as inactive or inconclusive. Unless noted, on the % scale 0 is the no-effect control and ±100 the full control effect.

SMILES	IL-1B inflam inh	DT40 TDP1 CPT	HT1080-NT tox	12-LOX inh	TDP1 cell noCPT	HT1080 IDH1KD tx
CCC(=O)N(CCCN(C)C)c1nc(-c2cc(OC)ccc2OC)cs1	?	-18%	-15%	-26%	-8%	-13%
CC1CCC(NC(=O)c2ccc3c(c2)N(Cc2cccc(Cl)c2)C(=O)c2ccccc2S3=O)CC1 (centres undefined)	.	-26%	.	-14%	-23%	.
CCc1ccc(C(=O)/C=C/c2cnn(C)c2C)s1	?	?	0%	-26%	-23%	-2%
CC1=C[C@@H](CNC(=O)c2ccc(C#N)cc2)[C@H](C(C)C)C[C@H]1CC(=O)NCCN(C)C	.	.	.	12%[176 µM]	.	.
COc1ccccc1-c1sc2cc3c(cc2c1C#CC1(O)CCCCC1)OCO3	-29	?	-7%	-27%	?	-6%
COc1ccc(CCCc2nnc(SCC(=O)Nc3nc(C)cs3)n2C)cc1C	-5	?	-1%	0%	26µM*	-20%
CN(C)S(=O)(=O)c1cccc(NC(=O)C2CCCN(C(=O)c3ccc(Cl)cc3)C2)c1 (centres undefined)	35	?	5%	-9%	15µM*	4%
Cc1ccc(C(=O)N2CCCCC2C(=O)Nc2cccc(-c3nnc(C)s3)c2)cn1 (centres undefined)	.	.	.	25%	.	.
COc1ccccc1NC(=O)c1cnc(Nc2ccc(C)c(Cl)c2)c2ccccc12	.	.	.	-23%	.	.
CN(CCc1ccccc1)C(=O)c1ccc(NC(=O)Cc2cccc(NC(=O)C3CCN(C(=O)C4CCC4)CC3)c2)cc1	-17	16µM*	0%	36%	21µM*	-8%
COc1ccc(CNC(=O)CCS(=O)(=O)c2ccc3c(c2)CC(C)N3C(=O)C2CC2)cc1 (centres undefined)	-14	15µM*	-14%	1%	3.7µM*	?
CC(=O)N1c2ccc(S(=O)(=O)N3CCN(c4cccc(Cl)c4)CC3)cc2CC1C (centres undefined)	.	?	.	1%	?	.
CCCc1c(C(=O)NCCc2ccccc2)nnn1-c1ccc(C)cc1	.	.	.	-9%	.	.
CCN1C(=O)C(CC(=O)NCCc2ccccc2)N(NC(=O)c2ccc(Br)cc2)C1=S (centres undefined)	-12	?	-13%	-3%	21µM*	0%
Cc1ccc(NC(=O)CC(C)CC(=O)NCc2ccccc2)cc1Cl (centres undefined)	36	13µM*	-5%	0%	?	-10%
COc1cccc(CC(=O)N2CCC([C@H]3[C@@H](OC)C(=O)N3C(C)C)CC2)c1	.	.	.	-8%	.	.
Cc1ccc(/C=C/c2onc(C)c2S(=O)(=O)N2CCC(C(=O)N3CCN(c4ccccc4F)CC3)CC2)cc1	.	21µM*	.	-19%	2.6µM*	.
COc1ccc(-c2nc(C(=O)NCC3CCCO3)cc3c2[nH]c2ccccc23)cc1 (centres undefined)	?	2.1µM*	-20%	-2%	2.1µM*	-28%
CC1=C(C)CC(C(=O)N2CCCc3cc(C)ccc32)C(C(=O)O)C1 (centres undefined)	.	.	.	-14%	.	.
COc1cccc(NC(=O)CSc2c3c(nc4ccccc24)CCCC3)c1	-96*	23µM*	-10%	-18%	21µM*	?
Cc1ccc(C)c(Cn2c(C(C)NC(=O)c3ccccc3)nc3ccccc32)c1 (centres undefined)	.	?	.	-24%	21µM*	.
CCOc1ccc(C(c2c(NC(=O)c3ccccc3)sc(C)c2C)N2CCN(CCO)CC2)cc1 (centres undefined)	-67*	21µM*	?	?	18µM*	?
Cc1cccc2c(C(=O)NCCN3CCOCC3)cc(-c3ccc(Cl)cc3)nc12	.	.	.	-7%	.	.
CC(C)(C)C(=O)N(Cc1ccc2cc[nH]c2c1)C1CC1	.	.	.	-5%	.	.
CNC(=O)[C@@H]1CN(C(=O)Cc2ccc(OC)c(Cl)c2)C[C@H]1COC	.	.	.	26%	.	.
SMILES	IL-1B inflam inh	DT40 TDP1 CPT	HT1080-NT tox	12-LOX inh	TDP1 cell noCPT	HT1080 IDH1KD tx
O=C(/C=C/c1cccnc1)c1ccc(NC(=O)c2cccc(Br)c2)cc1	-25	7.1µM*	-13%	0%	3.2µM*	-15%
CCOc1cc(CNc2ccccc2)cc(Br)c1OCC(=O)NC(C)(C)C	-87*	?	?	-24%	?	?
CCN1CCCC1CNC(=O)c1cnn(-c2nccc(-c3cc4ccccc4o3)n2)c1C1CC1 (centres undefined)	.	?	.	21%	4.1µM*	.
O=C(Cn1c(=O)oc2cc(S(=O)(=O)NCc3ccccc3)ccc21)NCc1ccccc1Cl	.	7.3µM*	.	-11%	9.2µM*	.
CCN(CCn1cccn1)Cc1cn[nH]c1-c1cccc2ccccc12	4	-14%	6%	13%	-16%	1%
Cc1ccccc1CNC(=O)C(=O)NCCC1CCCCN1S(=O)(=O)c1ccccc1 (centres undefined)	-4	16µM*	1%	-12%	18µM*	-4%
CCOC(=O)N1CCN(C(=O)C[C@@H]2C[C@@]3(C(=O)OC)CC(C)(C)CC=C3N(Cc3ccc4c(c3)OCO4)C2=O)CC1	-2	12µM*	-10%	1%	18µM*	-20%
N#CC1=C(N)C(C#N)(C#N)[C@H](c2ccncc2)[C@H]2CC3(CC=C12)OCCO3	7	?	-3%	-3%	-17%	-4%
Cc1cc(-n2c(SCC(=O)NCCC3=CCCCC3)nc3n[nH]c(C)c3c2=N)ccc1Cl	14	16µM*	18µM*	-2%	8.2µM*	?
COc1cc(SC#N)ccc1N=Cc1c(C)[nH]n(-c2ccc(C)c(C)c2)c1=O	-98*	3.3µM*	21µM*	-5%	2.6µM*	15µM*
COc1ccc(-c2coc3cc(OCC(=O)Nc4nccs4)ccc3c2=O)cc1	.	.	.	13%	.	.
Cc1ccc(NC(=O)CSc2nc3cc(C(=O)NCC4CCCO4)ccc3c(=O)n2CC2CCCO2)cc1 (centres undefined)	-6	?	-13%	9%	?	-9%
CC(C)(CNC(=O)C(C)(C)C)CNC(=O)C(C)(C)C	.	.	.	-7%	.	.
O=C(c1ccccn1)N1CCC(N2CCOC2=O)CC1	.	.	.	1%[12.5 µM]	.	.
COc1ccc(N2CCN(S(=O)(=O)c3ccc4c(c3)C(C(C)C)C(=O)N4)CC2)cc1 (centres undefined)	.	18µM*	.	?	8.2µM*	.
CN(c1ccccc1)S(=O)(=O)c1cccc(NC(=O)CSc2n[nH]c(N)n2)c1	26	9.2µM*	-5%	8%	9.2µM*	-20%

From PubChem BioAssay
